Measured values reported in the OligoGym collection.

Biological target: MTDH
Experiment: pooled miR-30 sensor sort-seq; sequence = guide strand
Conditions: shRNA
Further: reference of the scale not given here.

Row | Sequence | sensor-assay potency score (higher = more potent)
1 | TTACACTTTGAGGTGTTCGAAC | -0.892
2 | TTGCTTACTAATCTGTAGGCAA | -0.352
3 | TTCTCGGACAGTTTCTTCCGGT | -0.0604
4 | TTTATCATCATCTGAGACCTTT | -0.0741
5 | TATTCTTCTTGGAACCAACAGG | -0.744
6 | TTTTGCTTGGTATTTGACTTGG | -0.198
7 | TAACTTGAACATTTAGATGAGA | -0.76

Biological target: MTF2
Experiment: as above
Conditions: shRNA

Row | Sequence | sensor-assay potency score (higher = more potent)
8 | TTTTTTTCTATGCCATTGCTTA | -0.923
9 | TACTCTTCTTGACATATTGTAC | -0.653
10 | TTGACATATTGTACAGACCATT | -1.28
11 | TAAAACAAGCCATCTGACCATC | -1.1
12 | TTATCTTTTTGATAGTGCCAAG | -1.55
13 | ATGATTGAGTTGTAACTCCTGA | -0.17
14 | TATAGAACAAGGTAAATCCAAA | -1.04
15 | TTTGCAGCACTGTAGCATCTTC | -0.454
16 | TATTCTGGTCCAGAACTGCAGA | -0.798
17 | TTTATCTTTTTGATAGTGCCAA | -0.334
18 | TTCCACAAGATACTGCACCTTT | 0.329
19 | TTTGGCTTTATGTCCATCCTGT | 0.854

Biological target: MTFP1
Experiment: as above
Conditions: shRNA

Row | Sequence | sensor-assay potency score (higher = more potent)
20 | TTGGACACCAGGGAGCCAGGTG | -0.945
21 | TAGAGCTTGCGCAGGCTGGAGT | -0.938
22 | TCCGCCAGCACGTAGGAGCTGG | -1.34
23 | TCAGCCACACCACCGCCGCTGG | -1.36
24 | TATCGCACCCACGTGTCCCGGT | -0.561
25 | TCCACCGACCTCTCCAGCCTTC | -1.18
26 | TAGGAGGTTGACATGAAGCAGG | -1.07
27 | TGTCTCTAAGCTTCTGTCCAGC | -0.761
28 | TTGTCTCTAAGCTTCTGTCCAG | -0.49
29 | TGTTGGGTAGAGCTTGCGCAGG | -1.71
30 | TTTGTCAATGGCATCCGCCAGC | -0.615
31 | TAGCTCAGCCACACCACCGCCG | -0.967

Biological target: MTG1
Experiment: as above
Conditions: shRNA

Row | Sequence | sensor-assay potency score (higher = more potent)
32 | TTTCCCTTTCCTGAGGTGCTGC | -0.722
33 | TTCTCCTTCTAAGTGTTGCATA | -0.79
34 | TATAGCTTTAACTCCTTCTGAG | -0.0288
35 | TTTGTTGAGGGTGTACAGCAGG | -0.227
36 | ATTTTGGACATCACAGCTCTGG | -0.514
37 | TCATCCTTTACACAGTTGGTAA | -1.44
38 | TTTTGGACATCACAGCTCTGGT | -1.25
39 | TTATAGCTTTAACTCCTTCTGA | -0.275
40 | TTCTCTTTTCGGTGGTAGCGGT | -0.857
